# Results filed as inconclusive are left out. Unmarked numbers belong to inactive results. Calls of active or inactive are those of the source. The call rests on the fitted dose curve; in most records, active means well fitted inhibition curve with a large enough effect; inconclusive means small, poorly fitted or top-dose-only effect; inactive means no such curve, though single readings can be large or run the other way.
# Experiment: qHTS for Inhibitors of the Aldehyde Dehydrogenase Family (ALDH1A2, ALDH1A3, ALDH2, ALDH3A1) (AID 2061307); further: nearly all actives have a fitted effect of over 50% in size; on Potency: test system not described further here
# Details: ALDH inhibition qHTS; series mostly up to 50.3 µM; activity change, negative = inhibition: at the top concentration
# On the % scale 0 is the no-effect control and ±100 the full control effect; potency means the concentration at half of the fitted maximal effect.
Structure (SMILES),"activity change, negative = inhibition",Potency
CC(=O)c1c(C)n(-c2ccc(C)cc2)c2ccc(OC(=O)COc3ccccc3)cc12,12% [at 34.4 µM],
Cc1ccc2nc3sc(C(=O)NC4CCC(O)CC4)cc3cc2c1 (stereo not given),,6.34 µM (active)
CCOC(=O)c1c(C)n(-c2ccccc2)c2ccc(OC(=O)c3ccccc3)cc12,-2.52% [at 34.4 µM],
O=C(CCC1CCCN(S(=O)(=O)c2ccccc2F)C1)NCCCN1CCOCC1 (stereo not given),3.62%,
COc1cccc(S(=O)(=O)NC2CCN(C#N)C2)c1 (stereo not given),-16.3%,
Nc1cc(S(=O)(=O)N2CCN(S(=O)(=O)c3ccc4c(c3)OCCO4)CC2)ccn1,-2.49%,
Cc1cc(NS(=O)(=O)c2ccc(Nc3nc(-c4ccc(C)c(C)c4)cs3)cc2)no1,,0.896 µM (active)
Cc1ccc(S(=O)(=O)Nc2cnccc2C(=O)Nc2nc(-c3ccco3)cs2)cc1,,7.98 µM (active)
COc1ccc(-n2c(C)c(C(C)=O)c3cc(OC(=O)COc4ccccc4)ccc32)cc1,0% [at 34.4 µM],
COc1ccc(-c2nc(CCNC(=O)c3c(F)cccc3Cl)cs2)cc1,-12.5%,
Cc1ccc(C(=O)NCC(c2ccc3c(c2)OCO3)N2CCN(c3ccc(F)cc3)CC2)cc1 (stereo not given),-16.7%,
CC(=O)Nc1cccc(OCc2cccc(C3Nc4ccccc4C(=O)N3Cc3ccco3)c2)c1 (stereo not given),,7.94 µM (active)
CSCCC(NS(=O)(=O)c1ccc2c(c1)oc(=O)n2C)C(=O)N1CCN(c2ccc(C(C)=O)cc2)CC1 (stereo not given),-7.08%,
Cc1ccc(CNc2ncnc3ccc(-c4ccc([C@@H](C)O)o4)cc23)o1,-21.7%,
N#Cc1ccc(-c2ccc(CNc3ccc(N4CCOCC4)cc3)cn2)cc1,,6.34 µM (active)
COc1ccc2c(c1)c(C(=O)CN(C)C)c(C)n2C,-2.85% [at 34.4 µM],
Cc1cc(C)cc(-c2ccc(C=O)cc2)c1,57%,
N#CNC(=O)c1ccc(-n2cccc2/C=C2\NC(=O)N(CC(=O)Nc3ccc(F)cc3)C2=O)cc1,,4 µM (active)
Cc1ccsc1CN(C)c1ncnc2ccc(-c3oc(-c4ccccc4)nc3C)cc12,,12.6 µM (active)
Cc1ccc(-c2ccccc2C=O)c(C)c1,14.5% [at 99.6 µM],

Structure (SMILES),"activity change, negative = inhibition",Potency
COc1ccc(-c2nc3ccccc3c(=O)n2Cc2ccccc2)cc1CNc1ccc(NC(C)=O)cc1,,12.7 µM (active)
Cc1cc(C)cc(-c2ccccc2C=O)c1,12.2%,
COc1ccc(Cl)cc1C(=O)NCc1nnc2cc(-c3nc(C)no3)ccn12,0%,
CCN(CC)CC(=O)c1c(C)n(C)c2ccc(OC)cc12,-0.132% [at 34.4 µM],
CC(=O)c1c(C)n(-c2cccc(C)c2)c2ccc(OC(=O)COc3ccccc3)cc12,27.1% [at 34.4 µM],
Cc1ccc(CNc2ncnc3ccc(-c4oc(-c5ccccc5)nc4C)cc23)o1,-17.7%,
O=C(Cc1ccc(F)cc1)Nc1cccc(-c2nc3cccnc3s2)c1,-0.883%,
CN1CCN(C(=O)c2cccc(-c3ccc(CNc4ccc(N5CCN(C(=O)OC(C)(C)C)CC5)cc4)o3)c2)CC1,-10.6%,
Cn1sc(=O)n(Cc2ccccc2)c1=O,,10.1 µM (active)
CC(=O)N1CCN(c2ccc(NCc3ccc(Br)o3)cc2)CC1,,10.1 µM (active)
Oc1cc2c(cc1CN1CCN(c3ncccn3)CC1)OCO2,,7.12 µM (active)
CC(=O)N1CCN(c2ccc(NCc3ccco3)cc2)CC1,,4 µM (active)
Cc1ccc(-c2cccc(C=O)c2)c(C)c1,-3.97%,
CCn1cnc2c(Nc3ccc(CC(=O)N=C(N)N)cc3)nc(C#N)nc21,11.7%,
Cc1cccc(-c2ccccc2C=O)c1,4.91%,
Cc1oc(-c2ccccc2F)nc1CS(=O)(=O)CC(=O)N1CCN(c2cccc(C(F)(F)F)c2)CC1,-2.44%,
O=C1Cc2cc(S(=O)(=O)N3CCN(c4ccc(Cl)cc4)CC3)ccc2N1,-29.2%,
O=C(Nc1ncc(Cc2ccc(C(F)(F)F)cc2)s1)c1ccc(-c2ccccc2[N+](=O)[O-])o1,,12.7 µM (active)
Cc1cccc(C(=O)NCc2nnc3cc(-c4nc(C)no4)ccn23)c1,2.68%,
COc1cc(O)c(C(CC(=O)N2C[C@H](C)C[C@H](C)C2)c2ccc3c(c2)OCO3)c(OC)c1 (stereo not given in full),-16.4%,

# Source: PubChem BioAssay (NCATS)
